Experimental data from PubChem BioAssay AID1159580 (chemical genetic matrix, 2015).
About 2,000 (36%) of roughly 5,500 compounds were called active. About 18% were inconclusive and are not listed. Rule as the data show it: active = normalized growth mostly below about 0.91 (no sharp cut-off); inconclusive = no clear call, values can overlap the other calls; inactive = mostly above about 0.92. The list shows a part of the results.

Test: chemical genetic growth profiling, strain panel (AID 1159580);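 also: tested at 20 µM; growth read once vehicle control cultures reached saturation at 30 °C; 1 = growth at the plate median or of vehicle wells; lower values mean less growth of the strain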
Conditions: growth OD

Measured: normalized growth

CC(=O)c1ccc(-c2ccc(C(C)=O)cc2)cc1
inactive: S. cerevisiae deletion strains, locus YAL013W, strain DEP1, stronger effect = lower value 1 | S. cerevisiae deletion strains, locus YBR229C, strain ROT2, stronger effect = lower value 0.999 | S. cerevisiae deletion strains, locus YDL101C, strain DUN1, stronger effect = lower value 1.03 | S. cerevisiae deletion strains, locus YDL134C, strain PPH21, stronger effect = lower value 1.01 | S. cerevisiae deletion strains, locus YDR150W, strain NUM1, stronger effect = lower value 1 | S. cerevisiae deletion strains, locus YEL061C, strain CIN8, stronger effect = lower value 1.01 | S. cerevisiae deletion strains, locus YGR078C, strain PAC10, stronger effect = lower value 1.02 | S. cerevisiae deletion strains, locus YGR229C, strain SMI1, stronger effect = lower value 1 | S. cerevisiae deletion strains, locus YHR030C, strain SLT2, stronger effect = lower value 0.999 | S. cerevisiae deletion strains, locus YHR087W, strain rtc3, stronger effect = lower value 0.987 | S. cerevisiae deletion strains, locus YJR043C, strain POL32, stronger effect = lower value 0.974 | S. cerevisiae deletion strains, locus YJR075W, strain HOC1, stronger effect = lower value 1.02 | S. cerevisiae deletion strains, locus YKL190W, strain CNB1, stronger effect = lower value 1 | S. cerevisiae deletion strains, locus YLR039C, strain RIC1, stronger effect = lower value 1.06 | S. cerevisiae deletion strains, locus YLR058C, strain SHM2 (second series), stronger effect = lower value 0.987 | S. cerevisiae deletion strains, locus YLR085C, strain ARP6, stronger effect = lower value 0.95 | S. cerevisiae deletion strains, locus YLR262C, strain YPT6, stronger effect = lower value 1.03 | S. cerevisiae deletion strains, locus YML094W, strain GIM5, stronger effect = lower value 0.955 | S. cerevisiae deletion strains, locus YMR219W, strain ESC1, stronger effect = lower value 1.02 | S. cerevisiae deletion strains, locus YMR263W, strain SAP30, stronger effect = lower value 1 | S. cerevisiae deletion strains, locus YMR307W, strain GAS1, stronger effect = lower value 0.977 | S. cerevisiae deletion strains, locus YNL153C, strain GIM3, stronger effect = lower value 1.01 | S. cerevisiae deletion strains, locus YNL298W, strain CLA4 (second series), stronger effect = lower value 1.01 | S. cerevisiae deletion strains, locus YNL322C, strain KRE1, stronger effect = lower value 1.01 | S. cerevisiae deletion strains, locus YNR030W, strain Alg12, stronger effect = lower value 1.01 | S. cerevisiae deletion strains, locus YOL006C, strain TOP1, stronger effect = lower value 0.956 | S. cerevisiae deletion strains, locus YPL055C, strain LGE1, stronger effect = lower value 0.941 | S. cerevisiae deletion strains, locus YPL241C, strain CIN2, stronger effect = lower value 0.991 | S. cerevisiae deletion strains, locus YPR135W, strain CTF4, stronger effect = lower value 1.01 | S. cerevisiae strains, strain wild type, stronger effect = lower value 1.03
